In the library only some 1.3% were active in any assay of this set; here they are far more common.
Integrin act MD: integrin-mediated muscular dystrophy alleviation activation; alpha7betagal myoblasts, beta-gal FDG fluorescence, 48 h; actives 0.064% (n = 350,000); Potency, µM (titrated, usually from 38.3 µM), inactives show at the top dose activation, most hits filed as activators;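 further: potency means the concentration at half of the fitted maximal effect; 100% = response of the positive control SU9516; nearly all actives have a fitted effect of over 60% in size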
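Alpha7betagal+/- myoblasts (passage 13) were plated 16-24 hr, then exposed to compounds (1:260 dilution of DMSO stock) for 48 hours at 37C. After MPER lysis, β-galactosidase reporter activity was read as FDG fluorescence (ex 480/em 540) after 30 minutes.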
Anesthetic bind: binds horse apoferritin like a general anesthetic; Potency, µM (titrated, usually from 77.5 µM), inactives show at the top dose activity change, negative = displacement, usual class: inhibitors; P02791; actives 0.074% (n = 350,000); AID 485281; apoferritin/1-aminoanthracene competitive binding, fluorescence; further: potency means the concentration at half of the fitted maximal effect; on the % scale 0 is the no-effect control and ±100 the full control effect; nearly all actives have a fitted effect of over 20% in size
Target sequence (P02791 2-175 limits assumed): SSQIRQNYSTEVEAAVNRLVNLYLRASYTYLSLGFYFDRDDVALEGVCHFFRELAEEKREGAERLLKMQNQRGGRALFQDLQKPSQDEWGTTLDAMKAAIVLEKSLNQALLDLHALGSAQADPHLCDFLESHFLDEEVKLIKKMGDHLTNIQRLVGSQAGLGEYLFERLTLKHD
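Apoferritin-based anesthetic binding model; compound displacement of fluorescent 1-AMA measured as endpoint fluorescence after 10 minutes at room temperature, scaled to free-ligand and complex controls.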
PKM2 activator: PKM2 (human) enzyme activation; purified PKM2, Kinase-Glo ATP luminescence, activation; response scale: 0% is enzyme alone, no compound; Potency, µM (doses to about 57.5 µM), for inactives: at the highest dose activation, usual class: activators; P14618; actives 0.34% (n = 260,000); further: potency means the concentration at half of the fitted maximal effect; on the % scale 0 is the no-effect control and ±100 the full control effect; nearly all actives have a fitted effect of over 55% in size
Target sequence (P14618 whole entry, looked up): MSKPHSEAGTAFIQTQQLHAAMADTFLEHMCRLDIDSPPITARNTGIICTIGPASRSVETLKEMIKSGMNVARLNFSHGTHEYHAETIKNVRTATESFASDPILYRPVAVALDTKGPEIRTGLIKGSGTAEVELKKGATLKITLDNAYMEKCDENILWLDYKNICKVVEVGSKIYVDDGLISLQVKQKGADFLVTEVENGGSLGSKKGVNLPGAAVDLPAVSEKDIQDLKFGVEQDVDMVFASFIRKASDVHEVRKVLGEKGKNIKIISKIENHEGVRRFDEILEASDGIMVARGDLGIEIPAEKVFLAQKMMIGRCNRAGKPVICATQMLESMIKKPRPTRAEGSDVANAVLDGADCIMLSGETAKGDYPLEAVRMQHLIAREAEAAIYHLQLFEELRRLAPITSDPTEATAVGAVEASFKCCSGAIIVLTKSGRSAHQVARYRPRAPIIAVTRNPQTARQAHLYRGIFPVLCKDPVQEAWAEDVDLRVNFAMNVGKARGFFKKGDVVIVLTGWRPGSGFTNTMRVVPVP
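Kinase-Glo luminescence reports ATP generated from ADP (0.1 mM) and PEP (0.5 mM) by purified hPK-M2 after 1 h at room temperature, pH 7.2 imidazole buffer; intermediate enzyme activity allows detecting inhibitors and activators.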
IL-2 act: activates IL-2 in a cell-based reporter assay | IL-2 activation reporter assay, cell-based qHTS; stimulated with anti-CD3/CD4/CD28 beads; in transgenic mouse T cells | activation, % (series mostly up to about 46 µM) | actives 0.065% (n = 360,000) | AID 652025; in the data active means activation above about 50%; inconclusive means mostly about 30% to 49%; further: 0% is about no effect
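First, unstimulated transgenic mouse T cells were exposed to compound for 60 min. Next, anti-CD3/anti-CD4-coated beads with anti-CD28 were added. Finally, after 18 h at 37 degrees C, EGFP and DsRed were imaged.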
BRCA1 expr up: increases BRCA1 expression; AID 624202; Potency, µM (doses to about 46.1 µM), without a hit: at the highest dose activation, usual class: activators; actives 1.1% (n = 380,000); MCF7-BRCA1-FFLuc reporter, luminescence, 48 h; response scale: scaled: vehicle 0%, 10 µM genistein 100%; further: potency means the concentration at half of the fitted maximal effect; nearly all actives have a fitted effect of over 80% in size
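First, MCF7-BRCA1-FFLuc cells (2000/well) attach for 2 h; next, compounds are pin-added and incubated 48 h at 37 °C; finally, luciferase reagent is added and luminescence read after 15 min.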
Active calls of the source: *; ? = inconclusive; . = no result shown; [ ] = remark or other dose. Unless noted, the call rests on the fitted dose curve; in most records, active means well fitted curve in the direction sought with a large enough effect; inconclusive means small, poorly fitted or top-dose-only effect, or another doubt; inactive means no such curve, though single readings can be large; an effect the other way counts as inactive or inconclusive.

SMILES	Integrin act MD	Anesthetic bind	PKM2 activator	IL-2 act	BRCA1 expr up
Cc1ccc(SCc2cn3cccnc3n2)cc1	-7%	-20%	-7%	-1	11µM*
Cc1ccc(C(=O)NCc2ccc(N(C)C)cc2)cc1NC(=O)c1nsc2ccccc12	.	59%	.	.	.
CCN(C(=O)Cn1nc(Cc2ccncc2)c2ccccc2c1=O)c1cccc(Cl)c1	.	-9%	.	.	.
CC1(C)CC(=O)c2cnc(N3CCN(c4ccccc4)CC3)nc2C1	7%	-8%	4%	-1	-5%
O=C(NCCc1c[nH]c2ccccc12)c1ccc(Cl)cc1	?	-13%	0%[11.5 µM]	0	3.5µM*
COc1cccc(C(=O)O/N=C(\N)c2ccncc2)c1	-10%	-11%	-18%	-2	10µM*
CC(=O)c1cccc(NC(=O)c2cc3sc(Cl)cc3n2C)c1	.	-15%	.	.	.
COc1ccc(CNC(=O)COC(=O)CCc2c[nH]c3ccccc23)cc1	10µM*	-12%	-2%	1	0%
CCS(=O)(=O)Nc1ccc(C2=NN(C(=O)c3ccco3)C(c3ccc(C)cc3)C2)cc1 (stereo not given)	14%	-11%	7.9µM*	-4	-52%
CCS(=O)(=O)c1ncc(Cl)c(C(=O)N(Cc2ccccc2)c2ccc(OC)cc2)n1	.	-7%	.	.	.
O=C(c1cccs1)N1N=C(c2ccccc2)CC1c1ccccc1O (stereo not given)	10%	-17%	4%	0	-39%
COc1cc2c(=O)c(S(=O)(=O)c3ccc(F)cc3)cn(Cc3ccccc3C)c2cc1OC	.	-6%	.	.	-17%
O=C(CCl)N1CCN(S(=O)(=O)c2ccc3ccccc3c2)CC1	-68%	-7%	13µM*	0	-14%
Cc1nn(-c2ccccc2)cc1C(=S)Nc1ccccc1	9%	5%	10%	0	7.9µM*
O=C(CCl)c1ccc2c(c1)CCCC2	.	.	.	.	-12%
CC(C)n1c(NCc2ccccc2O)nc2ccccc21	-10%	-1%	5%	-1	3%
CC(NC(=O)c1ccc(N2CCCC2=O)cc1)c1ccccc1 (stereo not given)	20%	-16%	-5%	3	6%
COc1ccc(CCNC(=O)Cn2nnc(C(=O)Nc3ccc(Br)cc3)c2N)cc1OC	11µM*	-12%	.	1	33%
Cc1ccc(CONC(=O)c2ccc(Cl)cc2)cc1	10%	.	.	1	8.9µM*
C/C(=C\C(=O)Nc1nccs1)c1ccccc1	16%	-18%	2%	0	8.9µM*
CC1(C)CCc2cc(O)ccc2O1	.	.	.	.	0%
O=Cc1cccn1Cc1ccc(Cl)cc1Cl	9%	14µM*	4%	0	2%
O=C(c1ccc(-c2cccc(C(F)(F)F)c2)o1)N1CCOCC1	-8%	-14%	10%	-1	11µM*
O=C(Nc1ccc2c(c1)OCCO2)NC12CC3CC(CC(C3)C1)C2	-26%	?	-6%	1	3.5µM*
CCOC(=O)c1ccccc1NC(=O)Cn1c(=O)n(-c2ccc(CC)cc2)c(=O)c2c(C)c(C(=O)N(C)C)sc21	.	1%	.	.	.
SMILES	Integrin act MD	Anesthetic bind	PKM2 activator	IL-2 act	BRCA1 expr up
Cc1ccc(NC(=O)COC(=O)c2ccccc2OCC(=O)Nc2ccc(Br)cc2)c(C)c1	.	.	.	.	15%
O=C(COc1ccc(F)cc1Br)NCc1ccccn1	11%	-11%	1%	0	?
COc1ccc(CNC(=O)Nc2ccccc2)cc1	-15%	-6%	-13%	-5	?
Nc1ncnc2c1ncn2COC(CO)CO	.	.	.	.	5%
O=C(N/N=C\c1ccccc1F)c1ccc(-c2ccccc2)cc1	15%	-9%	-1%	-1	10µM*
COc1cc(C)ccc1OCc1cc(C(=O)NC(C)Cn2cncn2)no1 (stereo not given)	-11%	-8%	-10%	1	5µM*
CC1CCN(c2ccc3nnc(CCC(=O)NC(C)C)n3n2)CC1	-11%	0%	.	-2	1%
CC1CCCCN1C(=O)COC(=O)c1cc(Cl)c2c(c1)OCO2 (stereo not given)	5%	.	.	-4	11µM*
COc1ccc2cc3c(N)c(C(=O)NCc4ccco4)sc3nc2c1	-20%	-3%	-31%	1	5.6µM*
COc1cccc(-c2csc3nc[nH]c(=O)c23)c1	-2%	-10%	28µM*	1	0%
Cc1ccc(-c2cc3ccccc3nc2N)cc1	-10%	-15%	.	0	10µM*
Cc1c([N+](=O)[O-])cc(N2C(=O)C=CC2=O)cc1[N+](=O)[O-]	16%	.	.	0	-4%
CC(=O)C(=O)O	.	-2%	.	.	.
COc1ccccc1C1=NC(c2ccc(F)cc2)N=C1C (stereo not given)	?	-13%	-13%	-3	13µM*
Cc1ccccc1Nc1nc(N)nc(CSCc2c(C)noc2C)n1	9%	-11%	3%	-1	-23%
O=C1c2oc3ccccc3c(=O)c2C(c2cccc(Br)c2)N1Cc1ccco1 (stereo not given)	8%	?	20µM*	-1	0%
CCOC(=O)Cn1c(=O)c(-c2cc(Br)ccc2N)nc2ccccc21	-53%	3%	2%	152*	-24%
COc1ccc(OCc2cc(C(=O)NCC3CCCCO3)no2)c(Cl)c1 (stereo not given)	-7%	?	.	1	13µM*
COc1ccccc1N1CCN(c2cc(C)nc3nncn23)CC1	.	0%	.	.	.
CN(C)c1ccc(/C=C/c2ccc3cc(F)ccc3n2)cc1	.	.	.	.	59%
O=C(CN1C(=O)NC2(CCCCCC2)C1=O)Nc1cccc(F)c1	6%	.	.	4	-12%
COc1cc2c(NC3CCN(C)CC3)nc(N3CCCCC3)nc2cc1OCCOCCN1CCCC1	.	.	.	.	-13%
CCn1c(C)cc(C(=O)COC(=O)c2cccnc2SC)c1C	-1%	.	.	-3	?
CC(C)OCCOc1ccc2oc(-c3ccco3)cc(=O)c2c1	-8%	7%	1%	-1	8.9µM*
Cc1csc(SCC(=O)N2CCN(S(=O)(=O)c3ccc(Cl)cc3)CC2)n1	23%	-4%	?	-2	-10%
Cc1ccc(NC(=O)C2CCCC2)c(Br)c1	-11%	.	.	0	29%

Compound activity from PubChem BioAssay.
